Screening results: PubChem, National Center for Advancing Translational Sciences (NCATS)
Menin MLL FP FL – inhibitors of human menin-MLL interaction, wild-type MLL peptide. Fluorescence polarization, fluorescein-MLL peptide displacement from menin. FP activity change, % at 61.4 µM. 290,000 tested, under 10 active; active means well fitted curve in the direction sought with a large enough effect in the polarisation, not every such curve was filed as active; inconclusive means small, poorly fitted or top-dose-only effect, or effect the other way, or a change in a side signal; inactive means no such curve, though single readings can be large or run the other way; the % refers to the polarisation; further: % of control where 0% means no effect
ClpP mod – qHTS Assay for Activators of ClpP; actives 1.9% (n = 340,000); purified B. subtilis ClpP, FRET peptide cleavage, 20 min; Potency, µM (highest dose often 57.5 µM), without a hit: at the highest dose activity change, negative = active; ATP-dependent Clp protease proteolytic subunit (Bacillus subtilis (strain 168)), P80244; AID 651965, 2013; active means well fitted falling curve with a large enough effect; inconclusive means small, poorly fitted or top-dose-only effect; inactive means no such curve, though single readings can be large or run the other way; further: potency means the concentration at half of the fitted maximal effect; the source files actives as falling curves though it sought activators and does not explain the sign; nearly all actives have a fitted effect of over 65% in size
Target sequence (P80244 whole entry, looked up): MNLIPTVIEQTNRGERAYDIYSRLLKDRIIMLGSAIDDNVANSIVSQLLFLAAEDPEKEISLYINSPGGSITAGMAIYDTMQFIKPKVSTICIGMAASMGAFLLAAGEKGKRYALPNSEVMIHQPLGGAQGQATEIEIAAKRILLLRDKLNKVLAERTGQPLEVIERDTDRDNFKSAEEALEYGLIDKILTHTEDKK
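FRET quenching reversal measured ClpP activation: 10 microg/mL B. subtilis ClpP at pH 8 with the FRET-FV decapeptide, read at 430 nm after 320 nm excitation. The 20-min minus 0-min signal was scaled between DMSO/no-enzyme wells and ADEP (5.8 microM final).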
CXXC DNA block – MLL CXXC-DNA interaction inhibition | MLL-CXXC / FITC-HOXA9 DNA fluorescence polarization | Q03164 | AID 2662 | Potency, µM (top dose mostly 115 µM), for inactives: top-dose activity change, negative = inhibition, actives largely listed as inhibitors | actives 0.037% (n = 290,000); active means well fitted inhibition curve with a large enough effect in the polarisation, with a control signal flat, not every such curve was filed as active; inconclusive means small, poorly fitted or top-dose-only effect, or effect the other way, or a change in a side signal; inactive means no such curve, though single readings can be large or run the other way; the % refers to the polarisation; further: potency means the concentration at half of the fitted maximal effect
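Steps: dispense CXXC domain solution (7 uM) → pin compounds or unlabeled HOX-A9 DNA control → 5 min ambient → add FLSN-HOX-A9 solution (50 nM) → spin → 30 min ambient → fluorescence polarization. Tris pH 7.5/NaCl/DTT/BSA buffer.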
p53 reactivator – mutant p53 re-activation in reporter cells; H1299 p53-A138V BP100-luciferase reporter, luminescence, 24 h; Potency, µM (doses to about 92.2 µM), for the others: at the highest dose activity change, positive = activation, hits mostly activators; actives 0.063% (n = 320,000); active means well fitted activation curve with a large enough effect; inconclusive means small, poorly fitted or top-dose-only effect; inactive means no such curve, though single readings can be large or run the other way; further: potency means the concentration at half of the fitted maximal effect; % of control where 0% means no effect; nearly all actives have a fitted effect of over 45% in size
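p53-null H1299 cells stably carrying temperature-sensitive p53-A138V and a BP100-luciferase reporter were pinned with compounds (4-point, 1:5 series) and held 24 hrs at 37 deg C. Luminescence was read 10 min after detection reagent.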
Menin-MLL TR inh – displaces Texas Red mutant MLL peptide from human menin | actives 0.23% (n = 270,000) | O00255 | Potency, µM (doses to about 61.6 µM), inactives show at the highest dose FP activity change, negative = inhibition, actives largely listed as inhibitors | Menin + Texas Red MLL mutant peptide, fluorescence polarization; active means well fitted inhibition curve with a large enough effect in the polarisation, with a control signal flat, not every such curve was filed as active; inconclusive means small, poorly fitted or top-dose-only effect, or effect the other way, or a change in a side signal; inactive means no such curve, though single readings can be large or run the other way; the % refers to the polarisation; further: potency means the concentration at half of the fitted maximal effect; % of control where 0% means no effect
Starred values were filed as active, the others as inactive; ? = inconclusive; . = no result shown; ! = not active in a repeat; [ ] = another dose, or the depositor's remark. Shown is part of a subset that was picked to be rich in hits.

SMILES	Menin MLL FP FL	ClpP mod	CXXC DNA block	p53 reactivator	Menin-MLL TR inh
O=C(Nc1nc2ccccc2s1)c1ccc(OCC2CCCO2)cc1 (stereo not given)	4	-17%	-5%	28µM*	?
CC(=O)C1=C(C)NC(SCC(=O)c2ccc(Cl)cc2)=C(C#N)C1CC(C)C (stereo not given)	5	25µM*	-2%	7%	3%
O=C(CSc1nc(-c2ccccc2)c(-c2ccccc2)[nH]1)NCCN1C(=O)CSC1=O	5	32µM*	-3%	3%	21%
O=C(COc1ccccc1)Nc1cccc(-c2nc3ccccc3[nH]2)c1	2	32µM*	8%	?	?
Cc1ccc(-n2nc(CO)c(C(=O)NC(C)CCCc3ccccc3)n2)cc1 (stereo not given)	.	32µM*	.	.	.
O/N=C(/C[n+]1cccc(Br)c1)c1ccc2ccccc2c1	.	-2%	.	.	.
CCOc1ccccc1-c1nc(-c2ccc(C)nc2OC)no1	1	28µM*	-4%	?	8%
CCOc1ccccc1CNC(=O)c1cn(-c2ccc(OC)cc2)c(=O)c2ccccc12	.	30%	.	.	.
N#Cc1sc2nc(N3CCCCC3)c3c(c2c1N)CCCC3	2	28µM*	3%	13%	12%
COc1ccc(CC(=O)Nc2cccc(-c3nnc(-c4ccco4)o3)c2)cc1	3	2%	11%	3%	.
Nc1nc2ccccc2cc1-c1cccs1	-2	4%	6%	?	-3%
COc1ccc(NC(=O)CCSc2nc(-c3ccc(OC)cc3)cc(C(F)(F)F)n2)cc1	.	-13%	.	.	.
COC(=O)C1=C(C(=O)OC)[C@@H]2N(C)c3ccccc3[C@@]23C[C@@H](C(=O)OC)N(S(=O)(=O)c2ccc(C)cc2)C3=N1	0[11.7 µM]	.	.	.	-15%[11.7 µM]
Cc1ccccc1Cn1c(=O)n(Cc2ccc(Cl)cc2)c(=O)c2cccnc21	.	25µM*	.	.	.
O=S1(=O)CCO[C@H]2CCCC[C@@H]2N1Cc1ccc(Cl)cc1	.	1%	.	.	.
O=C(COc1ccccc1C(=O)OCC(=O)Nc1cccc2ccccc12)Nc1ccc(Br)cc1	.	0%	.	.	.
CC(=O)Nc1cccc(-n2cc3c(c2-c2ccccc2Cl)c(=O)n(C)c(=O)n3C)c1	.	28µM*	.	.	.
Cc1ccc(O)c2ncccc12	-7	.	2%	.	-1%
CN(C)c1ccc(C=Nc2ccc(/C=C3\C=Cc4ccccc43)cc2)cc1	.	-7%	.	.	.
Cc1ccc(NC(=O)CCNS(=O)(=O)c2ccc3c(c2)CCN3C(=O)C2CC2)c(Cl)c1	.	-1%	.	.	.
Cc1ccc(-c2nc(S(=O)(=O)c3ccccc3)c(SCC(=O)NCC3CCCO3)o2)cc1 (stereo not given)	-3	.	2%	-2%	-17%
Cc1cccc(-n2c(C)nnc2SCC(=O)NC(C)c2ccco2)c1 (stereo not given)	.	-2%	.	.	.
Cc1cccc(/C=N/NC(=O)c2cc3c(s2)-c2ccccc2CC3)c1	7	28µM*	1%	1%	0%
CCCCc1nc2c(c3c1C[C@H](C)OC3)CN(C(=O)c1ccco1)CC2	1[11.7 µM]	.	.	.	1%[11.7 µM]
Cc1ccc(-c2nc3cc(Cl)ccc3o2)cc1	-6	35µM*	-5%	?	.
SMILES	Menin MLL FP FL	ClpP mod	CXXC DNA block	p53 reactivator	Menin-MLL TR inh
O=C1C=C(N2CCN(c3ccccn3)CC2)C(=O)c2c(O)ccc(O)c21	.	-7%	.	.	.
CCc1ccc2[nH]c(=O)c(CN(Cc3ccco3)Cc3nnnn3Cc3ccco3)cc2c1	.	-24%	.	.	.
COc1ccccc1CC(=O)Nc1ccc(O)cc1C(=O)O	0	18µM*	7%	-8%	28%
COc1ccc(/C=N/Nc2cc(C)nc3ccc(OC)cc23)c(OC)c1	-10	-2%	?	-167%	13µM*
COc1ccc(C2C(=O)N(C3CCCCC3)CC(=O)N2CCc2ccc(OC)c(OC)c2)cc1 (stereo not given)	.	1%	.	.	.
Cn1cc(/C=N/n2cnc3scc(-c4ccc(Cl)cc4)c3c2=O)c2ccccc21	0	-14%	6%	3%	11µM*
Cc1cc(C)c2c(=N)c3ccccc3n(CCCCCCCCn3c4ccccc4c(=N)c4c(C)cc(C)nc43)c2n1	.	32µM*	.	.	.
O=c1cc(/C=C/c2ccc([N+](=O)[O-])cc2)c2ccccc2[nH]1	.	-1%	.	.	.
COc1ccc(Nc2c3c(nc4ccc(NC(=O)c5cc(Cl)ccc5OC)cc24)CCCC3)cc1OC	.	82%	.	.	.
Cc1cc(OCc2cn3cccnc3n2)ccc1Cl	6	16µM*	-8%	?	-13%
O=C(NCCc1ccccc1)[C@@H]1CC=C[C@@H]2CCN(C3CC3)C(=O)[C@@H]21	.	-1%	.	.	.
COC(=O)N1C2=C(c3ccccc3[C@@H]1CC(=O)Nc1ccc3ccc4cccc5ccc1c3c45)[C@@H]1C(=O)N(c3ccccc3)C(=O)[C@@H]1[C@H](C)C2	6[11.7 µM]	.	.	.	?
Cc1cccc(OCCOCCSc2ncccn2)c1	2	-1%	-5%	?	-20%
COc1ccc(/C=C(/C#N)C(=O)Nc2cc(C)ccc2C)cc1C(=O)O	0	25µM*	-4%	5%	9%
C=CCn1c(SCC(=O)Nc2ccc(-c3nc4ccc(C)cc4s3)cc2)nnc1-c1ccncc1	1	3.5µM*	4%	?	10%
Cc1cc2nnc(SCC(=O)Nc3cc(S(=O)(=O)N4CCOCC4)ccc3Cl)n2c2ccccc12	4	32µM*	1%	-6%	16%
CCc1ccc(-n2nc(C)c3c(C(=O)Nc4cccc(C(F)(F)F)c4)cc(C)nc32)cc1	.	22µM*	.	.	.
COCCCNC(=O)CN1C(=O)c2c(c3ccccc3n2C)C1c1ccc(OC)cc1 (stereo not given)	.	32µM*	.	.	.
COc1ccc(C2Nc3ccccc3C(=O)N2c2ccccc2)cc1CSc1ccccn1 (stereo not given)	3	32µM*	13%	14%	-1%
Cc1ccc(-c2noc(CCC(=O)NCCN3CCN(Cc4ccccc4)CC3)n2)cc1	0	28µM*	-2%	?	-22%
COc1ccc(C(CC(=O)O)c2cc(OC)c(OC)c(OC)c2)cc1OC (stereo not given)	.	32µM*	.	.	.
Cc1cc(C)n2c(Br)c(CSc3nc4ccccc4o3)nc2n1	0	28µM*	2%	?	-27%
C/C=C(/C)C(=O)O[C@@H]1c2c(ccc3ccc(=O)oc23)OC(C)(C)[C@@H]1OC(C)=O	.	4%	.	-2%	.
Cc1ccc2nc3c(cc(C(N)=S)c(=N)n3CCCOC(C)C)c(=O)n2c1	?	22µM*	-8%	-1%	-2%
